In PubChem BioAssay (NCI):
About 83,000 compounds went through this panel and 20% of them were active in at least one assay; those are over-represented in the sample as a whole.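 Treatment: one concentration, 48 hours, 96-well format. Scoring: percent growth, with anything below 10 considered active.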 Active and inactive are the calls of the source.

Experiments:
Assay in all cases: NCI-60 one-dose screen, 48 h (100 = growth as untreated, 0 = no growth, -100 = all killed)
Conditions in all cases: 10 µM unless noted
[1] = tested on: HCT-15 colon
[2] = tested on: HT29 colon
[3] = tested on: SNB-75 CNS
[4] = tested on: U251 CNS
[5] = tested on: PC-3 prostate
[6] = tested on: SK-MEL-5 melanoma
[7] = tested on: UACC-62 melanoma
[8] = tested on: LOX IMVI melanoma
[9] = tested on: SK-MEL-28 melanoma
[10] = tested on: SK-MEL-2 melanoma
[11] = tested on: EKVX NSCLC
[12] = tested on: SN12C renal
[13] = tested on: UO-31 renal
[14] = tested on: TK-10 renal
[15] = tested on: ACHN renal
[16] = tested on: CAKI-1 renal
[17] = tested on: A498 renal
[18] = tested on: CCRF-CEM leukemia
[19] = tested on: MOLT-4 leukemia

Measured: growth

CCN1C2CCC1/C(=C\c1ccccc1)C(=O)/C2=C/c1ccccc1
inactive: [1] 38.5% | [2] 42.3% | [3] 50.6% | [4] 24.5% | [5] 47.7% | [6] 56.6% | [7] 40.1% | [8] 25.2% | [9] 77.1% | [10] 54.9% | [11] 71.4% | [12] 55.4% | [13] 61.1% | [14] 84.6% | [15] 57.7% | [16] 81.8% | [17] 66.1% | [18] 28.1% | [19] 31%

N#Cc1nn(-c2cc(=O)[nH]c3ccc(Br)cc23)c(N)c1C#N
inactive: [1] 99.3% | [2] 94.8% | [3] 87.3% | [4] 106% | [6] 101% | [7] 86.6% | [8] 102% | [9] 101% | [10] 103% | [11] 87.5% | [12] 87.3% | [13] 65.7% | [14] 110% | [15] 91% | [16] 90.5% | [17] 105%
active: [5] -86.9% | [18] -32% | [19] -16.1%

CC(=O)c1sc(-c2ccc(F)cc2)cc1O
inactive: [1] 97.7% | [2] 105% | [3] 89% | [4] 100% | [5] 93.9% | [6] 100% | [7] 100% | [8] 97.4% | [9] 110% | [10] 107% | [11] 99.7% | [12] 109% | [13] 88.5% | [14] 95.1% | [15] 106% | [16] 93.3% | [17] 102% | [18] 97.6% | [19] 93.4%

O=C(c1cccc(N2CCOCC2)n1)c1c[nH]c2ccccc12
inactive: [1] 95.7% | [2] 105% | [3] 82% | [4] 91.7% | [5] 83.5% | [6] 93.8% | [7] 82.8% | [8] 93% | [9] 98.6% | [10] 103% | [11] 76.3% | [12] 89.9% | [13] 66.9% | [14] 120% | [15] 86.5% | [16] 76% | [17] 85.2% | [18] 97.2% | [19] 100%

COc1cc(C=C2C(=O)NC(=S)NC2=O)cc(CN2CCCC2)c1O
inactive: [1] 105% | [2] 109% | [3] 95.4% | [4] 96.2% | [5] 102% | [6] 111% | [7] 99.7% | [8] 97.6% | [9] 115% | [10] 110% | [11] 101% | [12] 104% | [13] 87% | [14] 109% | [15] 111% | [16] 90.5% | [17] 101% | [18] 107% | [19] 110%

Cc1nn(C)c2ncnc(N/N=C/c3cccc(O)c3O)c12
active: [6] -41.4% | [7] -8.29% | [8] 4.98% | [11] 6.94% | [12] 7.54% | [13] -13.4% | [15] 4.41% | [16] 6.5% | [18] -16.7%
inactive: [1] 28.9% | [2] 62.5% | [3] 38.6% | [4] 15.7% | [5] 35.9% | [9] 11.4% | [10] 31.5% | [14] 28.7% | [17] 26.6%

CCN(CC)CCOc1ccc(C(=O)/C=C\c2ccc(Cl)cc2Cl)cc1
inactive: [3] 82.9% | [4] 24.9% | [5] 23.3% | [9] 32.5% | [10] 81% | [11] 63.5% | [12] 43.4% | [13] 25% | [14] 75.9% | [15] 52.7% | [16] 55% | [17] 70%
active: [1] 2.05% | [2] -19.6% | [6] 6.5% | [7] -34.5% | [8] -77.3% | [18] 7.28% | [19] -13.1%
